Results: PubChem BioAssay (NCATS)
Inconclusive results are not listed. Active and inactive are the calls of the source. Calls follow the shape of the dose curve; as a rule, active = well fitted inhibition curve with a large enough effect; inconclusive = small, poorly fitted or top-dose-only effect; inactive = flat fitted curve, though single readings scatter.

Key:
TAB113 = experiment: qHTS profiling for inhibitors of Plasmodium falciparum proliferation (AID 504749); also: potency is read from the fitted curve at half-maximal effect; conditions: P. falciparum in erythrocytes, SYBR Green DNA, 72 h; series mostly up to 28.7 µM
In short: (§1)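 SYBR Green fluorescence (ex 485 nm, em 535 nm) reports parasite DNA after 72 h compound exposure of infected red cells at 0.3% parasitemia, 2.5% hematocrit; signal normalized to 0.29 uM artemisinin and vehicle wells.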

TAB165 = experiment: as above; conditions: P. falciparum in erythrocytes, SYBR Green DNA, 72 h; series mostly up to 28.7 µM
In short: as §1

W2 = experiment: as above; conditions: P. falciparum in erythrocytes, SYBR Green DNA, 72 h; series mostly up to 28.7 µM
In short: as §1

CRL-7250 = normal cell line; experiment: Cytotoxic Profiling of Annotated Libraries Using Quantitative High-Throughput Screening (AID 1296008); conditions: Five cell lines viability, CellTiter-Glo ATP luminescence, 48-72 h; max response: stronger effect = lower value; also: potency is read from the fitted curve at half-maximal effect; as to max response: % is scaled to controls: 0 for no effect and ±100 for the full control effect
In short: (§2)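 Cells exposed to compounds for 48 or 72 hr at 37 degrees Celsius. Viability read as ATP-coupled luminescence with CellTiter-Glo after 10 min at room temperature.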

HEK293 = experiment: as above; conditions: Five cell lines viability, CellTiter-Glo ATP luminescence, 48-72 h; max response: stronger effect = lower value
In short: as §2

KB-3-1 = experiment: as above; conditions: Five cell lines viability, CellTiter-Glo ATP luminescence, 48-72 h; max response: stronger effect = lower value
In short: as §2

NIH3T3 = experiment: as above; conditions: Five cell lines viability, CellTiter-Glo ATP luminescence, 48-72 h; max response: stronger effect = lower value
In short: as §2

HEK293T = experiment: qHTS assay to identify novel small-molecules to repurpose for Merkel cell carcinoma treatment (AID 1296009); conditions: MCC and control cell lines, CellTiter-Glo viability, 72 h; at 44.8 µM (top of the series) unless noted
In short: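 CellTiter-Glo luminescence after 72 hr compound exposure at 37 degree celsius gave cell viability. Libraries NPC and MIPE were run as 8- and 11-point dose responses; RLUs normalized to DMSO (negative) and no-cell (cytotoxicity) controls.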

HaCat = experiment: Cytotoxic Profiling of Annotated Libraries Using Quantitative High-Throughput Screening (AID 1296008); conditions: Five cell lines viability, CellTiter-Glo ATP luminescence, 48-72 h; max response: stronger effect = lower value; also: potency is read from the fitted curve at half-maximal effect; as to max response: % is scaled to controls: 0 for no effect and ±100 for the full control effect
In short: as §2
Also: nearly all actives have a fitted effect of over 60% in size.

CC(=O)Oc1ccc(C)cc1
inactive: Potency (TAB113) | Potency (TAB165) | Potency (W2) | max response (CRL-7250) -8.74% | max response (HEK293) -1.12% | max response (KB-3-1) 5.93% | max response (NIH3T3) 2.4%

CCCc1ncc(C[n+]2ccccc2C)c(N)n1
inactive: Potency (TAB113) | Potency (TAB165) | Potency (W2) | outcome (CRL-7250) | max response (HEK293) -18.1% | max response (KB-3-1) 2.61% | max response (NIH3T3) 2.55%

CC(C)n1c(/C=C/[C@@H](O)C[C@@H](O)CC(=O)O)c(-c2ccc(F)cc2)c2ccccc21
active: Potency (CRL-7250) 1.5 µM | Potency (HEK293) 16.8 µM | Potency (NIH3T3) 11.9 µM

C#C[C@]1(O)CC[C@H]2[C@@H]3CCC4=CC(=O)CC[C@@H]4[C@H]3CC[C@@]21CC
inactive: Potency (TAB113) | Potency (TAB165) | max response (CRL-7250) -4.9% | max response (HEK293) -17.9% | max response (KB-3-1) -1.4% | max response (NIH3T3) -3.66%

C[C@@]12C(=O)OC(=O)[C@]1(C)C1CCC2O1
active: Potency (CRL-7250) 2.99 µM | Potency (HEK293) 7.5 µM | Potency (NIH3T3) 9.44 µM

O=C1C(O)=C(O)C(=O)C(O)=C1O
inactive: Potency (TAB113) | Potency (TAB165) | max response (CRL-7250) -21.8% | outcome (HEK293) | max response (KB-3-1) -3.2% | max response (NIH3T3) -17.6% | outcome (HEK293T)

O=C(O)CCNC(=O)c1ccccc1
inactive: Potency (TAB113) | Potency (TAB165) | Potency (W2) | max response (CRL-7250) 4.33% | outcome (HEK293) | max response (KB-3-1) -6.01% | max response (NIH3T3) 0.555% | outcome (HEK293T)

O=C(O)C(Cc1cc(I)c(O)c(I)c1)c1ccccc1 (stereo not drawn)
inactive: Potency (TAB113) | Potency (TAB165) | Potency (W2) | max response (CRL-7250) -5.72% | max response (HEK293) 1.09% | max response (HaCat) -3.38% | max response (NIH3T3) -19.3%

CC(C)(C)NC[C@H](O)COc1nsnc1N1CCOCC1
active: Potency (TAB113) 6.31 µM | Potency (TAB165) 5.01 µM | Potency (W2) 1.51 µM
inactive: max response (CRL-7250) -0.569% | max response (HEK293) 1.26% | max response (KB-3-1) 0.822% | max response (NIH3T3) -2.25%

C=C[C@@]1(C)CC(=O)[C@]2(O)[C@@]3(C)[C@@H](O)CCC(C)(C)[C@@H]3[C@H](O)[C@H](OC(C)=O)[C@@]2(C)O1
inactive: Potency (TAB113) | Potency (TAB165) | Potency (W2) | max response (CRL-7250) 2.74% | max response (HEK293) -3.5% | max response (KB-3-1) -4.04%

COc1ccc2c(c1)c1c3n2CCN(C)C3=NCC1
inactive: Potency (TAB113) | Potency (TAB165) | Potency (W2) | outcome (CRL-7250) | max response (HEK293) 3.32% | max response (KB-3-1) 0.417% | max response (NIH3T3) 0.478%

CC(=O)Nc1ncc([N+](=O)[O-])s1
inactive: Potency (TAB113) | Potency (TAB165) | Potency (W2) | max response (CRL-7250) 2.19% | max response (HEK293) 0.687% | max response (HaCat) 4.2% | max response (NIH3T3) 4.2%

CCNC(=O)/C=C/c1cccc(Br)c1
inactive: Potency (TAB113) | Potency (W2) | outcome (CRL-7250) | max response (HEK293) -0.855% | max response (HaCat) 0.498% | max response (NIH3T3) -21%

O=C(Oc1cccc2cccnc12)c1ccccc1
inactive: Potency (TAB113) | Potency (TAB165) | max response (CRL-7250) -27.3% | max response (HEK293) -102% | max response (HaCat) -16.2%

CCCCCCCC/C=C\CCCCCCCCN
inactive: Potency (TAB113) | Potency (TAB165) | Potency (W2) | outcome (CRL-7250) | max response (HEK293) -3.13% | max response (KB-3-1) -6.06% | max response (NIH3T3) -3%

C[C@]12CCC(=O)C=C1C=C[C@@H]1[C@@H]2CC[C@@]2(C)[C@H]1CC[C@@]21CCC(=O)O1
inactive: max response (KB-3-1) -4.54%
active: Potency (CRL-7250) 7.5 µM | Potency (HEK293) 9.44 µM

CCC(Cc1c(I)cc(I)c(N)c1I)C(=O)O (stereo not drawn)
inactive: outcome (CRL-7250) | outcome (HEK293) | max response (KB-3-1) -8.27% | max response (NIH3T3) 2.99% | outcome (HEK293T)

CN1CCc2cccc3c2[C@H]1Cc1ccc(O)c(O)c1-3
active: Potency (TAB165) 7.08 µM | Potency (W2) 3.01 µM | Potency (HEK293) 23.7 µM
inactive: max response (CRL-7250) -21.4% | max response (KB-3-1) 10.6%

CCCCC(CC)COC(=O)/C=C/c1ccc(OC)cc1 (stereo not drawn)
inactive: Potency (TAB113) | Potency (TAB165) | Potency (W2) | max response (CRL-7250) -9.77% | max response (HEK293) -2.18% | max response (KB-3-1) 15% | max response (NIH3T3) -7.17%

NC(=O)c1ccccc1O
inactive: Potency (TAB113) | Potency (TAB165) | Potency (W2) | max response (CRL-7250) 2.66% | outcome (HEK293) | max response (KB-3-1) 10.4% | max response (NIH3T3) -3.05% | outcome (HEK293T)

CC1(C)OC[C@@H]2O[C@@]3(C(=O)O)OC(C)(C)O[C@H]3[C@@H]2O1
inactive: max response (CRL-7250) -27.6% | outcome (HEK293) | max response (KB-3-1) -15.5% | max response (NIH3T3) -5.58% | outcome (HEK293T)

Cc1ncc(CO)c(C=O)c1O
inactive: Potency (TAB113) | Potency (TAB165) | Potency (W2) | max response (CRL-7250) -16.1% | max response (HEK293) -65.4% | max response (KB-3-1) 3.7% | max response (NIH3T3) -38.1%
